A selection: hits, their analogues and other compounds. The true share with any hit is near 5.9%.
HSF1 activator: increases HSF-1 driven luciferase reporter signal. NIH3T3-HGL HSF-1 luciferase reporter, MG132, 8 h; 100% = twice DMSO control signal. AID 504408. activation, % at 9 µM. hit rate 1.7% among 300,000;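 active means mean replicate activation of at least 50% with a set share of replicates each reaching 50%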
HSP90 refold inh: inhibitors of HSP90 luciferase refolding in rabbit reticulocyte lysate; AID 1789; luciferase refolding luminescence, 3 h; inhibition, % at 5.6 µM; hit rate 0.91% among 290,000;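 active means inhibition above the screen-wide mean plus 3 SD, computed separately per campaign, cut at about 16% in these data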;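 further: inhibitors lower the luminescence because luciferase stays unfolded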
DAX1 inh: NR0B1 (DAX1) inhibition; HEK293 Gal4-DAX1 luciferase reporter, luminescence; hit rate 0.99% among 340,000; P51843; inhibition, % at 6.75 µM;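 active means inhibition above the mean over all tested compounds plus 3 SD, cut at about 4.2% in these data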;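 further: inhibition shows as a rise in luminescence from relieved DAX1 repression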
Target sequence (P51843 207-470 limits assumed): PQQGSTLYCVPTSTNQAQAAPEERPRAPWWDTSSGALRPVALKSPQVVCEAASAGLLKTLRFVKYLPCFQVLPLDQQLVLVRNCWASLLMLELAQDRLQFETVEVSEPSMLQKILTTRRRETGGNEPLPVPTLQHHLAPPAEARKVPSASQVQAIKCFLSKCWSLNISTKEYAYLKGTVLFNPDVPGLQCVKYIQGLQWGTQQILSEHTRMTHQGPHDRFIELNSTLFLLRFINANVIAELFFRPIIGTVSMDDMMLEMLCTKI
FXN GAA850 act: increases GAA850 frataxin promoter reporter activity; hit rate 0.56% among 360,000; AID 540364; HEK293 lucGAA850 FXN promoter luciferase reporter, 24 h; percent of 10 µM SAHA response; activation, % at 6 µM;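 active means activation above the average of all compounds screened plus 3 SD, cutoff fixed separately per campaign, cut at about 7.5% in these data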
HSF1 inhib: HSF1 inhibition; NIH3T3-HGL HSE-luciferase, MG132-induced, luminescence 8 h; stronger effect = lower value; activity change, negative = inhibition, % at 7.5 µM (by protocol); hit rate 0.77% among 300,000; AID 2098;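 active means more than half of replicate wells show activity change below -50%, luminescence cut by over half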;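 further: luciferase reports HSF-1 transcriptional activity via heat shock element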
AHR activator: activators of human aryl hydrocarbon receptor; AHR-responsive luciferase reporter cells, luminescence; activation, % at 5 µM; AID 2796; P35869; hit rate 2.5% among 320,000; in the data active means activation above about 47%
GAA30 FXN cntr: GAA30 FXN promoter activation counter-screen | shares compounds with FXN GAA850 act | HEK293 lucGAA30 FXN promoter luciferase, 24 h; DMSO = 0%, 5 µM ipriflavone = 100% | hit rate 66% among 1,900 | AID 588350 | activation, % at 6 µM;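 active means mean activation above the mean of solvent-only control wells plus 3 SD, cut at about 22% in these data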;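 further: counterscreen of GAA850 promoter hits where activity marks nonselective or luminescence artifacts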
FXN GAA850 conf: GAA850 FXN promoter activation confirmation. shares compounds with FXN GAA850 act. HEK293 lucGAA850 FXN promoter luciferase reporter, 24 h; 100% = activation by SAHA. activation, % at 6 µM. hit rate 86% among 1,900;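 active means mean activation above a set limit taken from the primary screen, cut at about 8% in these data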
Hits are given with their value; n = inactive; x = no result given.

SMILES	HSF1 activator	HSP90 refold inh	DAX1 inh	FXN GAA850 act	HSF1 inhib	AHR activator	GAA30 FXN cntr	FXN GAA850 conf
CC(=O)N(C)c1ccc(OCC(O)Cn2c3ccc(Cl)cc3c3cc(Cl)ccc32)cc1 (stereo not given)	59	n	n	10	n	n	n	11
CCn1c(C)nc2cc(C(=O)NNC(=S)Nc3ccc(Cl)cc3)ccc21	n	n	n	n	n	n	x	x
COc1ccc(Cl)cc1C(=O)NNC(=O)CNC(=O)c1ccco1	x	x	n	n	x	n	x	x
CS(=O)(=O)c1nc(-c2ccc(F)cc2)cc(C(F)(F)F)n1	n	n	n	39	-93	x	23	71
Cc1nn(Cc2ccccc2)c(C)c1NC(=O)CCCn1nc(C)c([N+](=O)[O-])c1C	n	n	n	8.4	n	n	n	n
COc1ccc(C(CC(=O)c2ccc(C)cc2)C(C#N)C#N)cc1OC (stereo not given)	73	n	n	8.0	n	n	39	38
CCOc1ncccc1C(=O)Nc1ccc(F)cc1	n	n	n	n	n	n	x	x
Cc1ccc(NC(=O)c2nc(S(=O)(=O)Cc3ccccc3C)ncc2Cl)cc1C	n	n	n	n	n	n	x	x
O=C(NN=C1C2CC3CC(C2)CC1C3)c1cccs1	n	n	n	8.8	n	n	24	11
COc1ccc(-n2ncc(C(C)NS(=O)(=O)c3cc(C)sc3C)c2C)cc1 (stereo not given)	x	x	n	n	x	x	x	x
CC(C)c1ccc(N(C(=O)c2csnn2)C(C(=O)NC(C)(C)C)c2ccncc2)cc1 (stereo not given)	66	n	n	14	n	n	115	32
S=C(Nc1ccc(Cl)cc1)c1nc2ccccc2[nH]1	n	n	n	7.8	n	n	113	33
Cc1ccnc(SCc2nc3ccccc3s2)n1	n	n	n	8.3	n	n	104	31
c1cncc(C2Nc3ccccc3-c3nc4ccccc4n32)c1 (stereo not given)	n	n	n	n	n	n	x	x
COc1ccc(-c2csc(N3C(=N)SCC3=O)n2)cc1	n	n	n	10	n	n	96	28
Cc1cc(CNC(=O)Nc2ccc3c(c2)OCO3)nn1C	x	n	n	n	x	n	x	x
COc1ccc(-c2nnc(Nc3nc4c(OC)cccc4s3)o2)c(OC)c1	60	n	n	9.0	n	n	n	23
Cc1cc2nc(N)sc2cc1C	n	n	n	8.4	n	n	109	27
O=S1(=O)CCN(c2ccccc2CC(c2c[nH]c3ccccc23)c2c[nH]c3ccccc23)CC1	x	x	n	16	x	x	42	21
COc1ccc2c(c1)C(C)CC(C)(C)N2C(=O)NC1CCCCC1 (stereo not given)	n	n	n	n	n	n	x	x
Cc1cccc(C(=O)N2CCC(C)(C(=O)NS(=O)(=O)C3CC3)C2)c1C (stereo not given)	x	x	x	n	x	x	x	x
CCCc1nnc(NC(=O)CN2CCN(C)CC2)s1	n	n	n	n	n	n	x	x
COc1cc2c(cc1OC)C1=C(C#N)CC/C(=N\S(=O)(=O)c3cccc(Cl)c3)N1CC2	n	n	n	8.2	n	n	27	14
CSc1ccc(/C=N/Nc2nc(C)cc(=O)[nH]2)cc1	n	n	n	n	n	n	x	x
O=C(Cn1nnc(-c2ccccc2NC(=O)c2ccccc2F)n1)NCc1ccco1	n	n	n	n	n	n	x	x
SMILES	HSF1 activator	HSP90 refold inh	DAX1 inh	FXN GAA850 act	HSF1 inhib	AHR activator	GAA30 FXN cntr	FXN GAA850 conf
CCC(=O)Nc1cccc(NC(=S)NC(=O)c2cc3ccccc3o2)c1	n	n	n	8.0	n	n	106	34
COC(=O)N1CCCCC1c1cc(C(=O)N2CCOCC2)no1 (stereo not given)	x	x	x	n	x	x	x	x
CC1(C)CC(=O)C2=C(C1)NC1=C(C(=O)c3ccccc31)C2c1ccccc1 (stereo not given)	n	n	n	n	n	n	x	x
CCOC(=O)c1c(NC(=O)COC(=O)c2cccc([N+](=O)[O-])c2)sc(C(=O)N(C)C)c1C	x	x	n	n	x	x	x	x
Fc1ccc(-c2csc3ncnc(Nc4ccc(N5CCOCC5)cc4)c23)cc1	n	n	n	12	n	n	n	11
CCCN1C(=O)S/C(=C\c2ccc(N3CCOCC3)o2)C1=O	93	n	n	9.8	n	n	95	29
COc1cccc(Cn2nnc(C(=O)Nc3ccc(C)cc3)c2N)c1	n	n	n	n	n	n	x	x
COc1ccc(CCNC(=O)c2cc3c(=O)n4cccc(C)c4nc3n(Cc3ccco3)c2=N)cc1OC	99	n	n	13	n	n	n	n
Fc1cccc(/C=N/Nc2cc(N3CCOCC3)ncn2)c1	n	n	n	9.3	n	n	127	99
O=C(NCCc1ccc(Cl)cc1)C1CCC(CNc2c(N3CCCCC3)c(=O)c2=O)CC1 (stereo not given)	n	n	n	16	n	n	28	n
CCNc1nc(CSc2ccccc2)nc2sc(C)c(C)c12	n	n	n	18	n	n	n	13
O=C(Nc1ncc(Cc2cccc(Cl)c2)s1)C1CCCO1 (stereo not given)	n	n	n	8.2	n	n	87	28
O=C(NCCCN1CCOCC1)c1cc(-c2ccccc2)on1	n	n	n	17	n	n	101	56
CCCCNC(=O)c1cc(-c2ccc(F)cc2)on1	n	n	n	32	n	n	166	79
Cc1ccc2c(C(=O)CN3CC(C)CC(C)C3)c(C)[nH]c2c1 (stereo not given)	n	n	n	n	n	n	x	x
CCCC1N2CC3([N+](=O)[O-])CN1CC([N+](=O)[O-])(C2)C3(C)C (stereo not given)	n	n	n	n	n	n	x	x
Cc1cc(Cl)ccc1OCC(=O)N1CCCN(C(=O)COc2ccc(Cl)cc2C)CC1	x	n	n	9.4	x	n	n	n
CN(C)/C=C/C(=O)c1ccc(Oc2ccccc2)cc1	n	n	n	7.8	n	n	103	33
CCC(=O)Nc1cccc(NC(=S)NC(=O)c2ccc(C)cc2)c1	n	n	4.8	8.2	n	n	107	34
C[C@@H]1CN([C@H](C)CO)C(=O)CCCn2nncc2CO[C@H]1CN(C)Cc1cccc(C(F)(F)F)c1	x	x	n	n	x	x	x	x
O=C(NC(=Nc1nc2ccccc2o1)NC(=O)c1ccccc1)c1ccccc1	n	n	n	n	n	n	x	x
CCCc1nc2ccccc2c2nc(N)nn12	n	n	n	8.5	n	n	n	n
Oc1sc(C=Nc2ccccc2)c2ccccc12	n	n	n	8.2	n	50	125	42
CC(=O)Nc1cccc(-c2ccnc3c2CC(C)(C(=O)Nc2cccnc2)O3)c1 (stereo not given)	x	x	x	n	x	x	x	x
Cc1nc2ccccc2c(=O)n1NC(=O)c1cccc(Cl)c1	n	n	n	n	n	n	x	x
